ELG1 genotoxic: qHTS screen for small molecules that induce genotoxicity in human embryonic kidney (HEK293T) cells expressing luciferase-tagged ELG1. HEK293T ELG1-luciferase reporter, luminescence, 16 h. Potency, µM (series often up to 46 µM), inactives show at the top dose activity change, positive = activation, most hits filed as activators. 330,000 compounds, 1.3% hits. AID 504466, 2011; also: % of control where 0% means no effect; nearly all actives have a fitted effect of over 60% in size
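Step 1: seed 2,000 HEK293T ELG1-luciferase cells per well. Step 2: add compound or DMSO, incubate 16 hr at 37 °C. Step 3: ONE-Glo, 30 min at room temperature, read luminescence.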
Rab9 promoter act: qHTS Assay for Rab9 Promoter Activators; Potency, µM (highest dose often 9.22 µM), for the others: at the highest dose activation, negative = inhibition, actives largely listed as activators; Huh7 Rab9 promoter-luciferase reporter, luminescence, 24 h; 320,000 compounds, 2.8% hits; also: % of control where 0% means no effect; nearly all actives have a fitted effect of over 60% in size
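Stable Rab9-luc Huh7, 1500 cells/well, 2 h settle; cmpd in DMSO, 24 h, 37 °C/5% CO2; luciferase reagent 10 min RT; luminescence.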
SMN2 splice enh: qHTS Assay for Enhancers of SMN2 Splice Variant Expression. HEK293 SMN2-luciferase splicing reporter, luminescence, 30-36 h. AID 1458, 2008. Potency, µM (doses to about 46.1 µM), inactives show at the highest dose activity change, positive = activation, usual class: activators. 210,000 compounds, 2.8% hits; also: % of control where 0% means no effect; nearly all actives have a fitted effect of over 55% in size
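HEK293 cells carry an SMN2 […]–luciferase reporter in which exon 7 inclusion puts luciferase in frame. Cells were plated 10-12 h before compound addition, then incubated 30-36 h at 37C. ONE-Glo luminescence was read; sodium butyrate at 4.5 mM final served as control.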
Luc counter: Counterscreen for Luciferase (Kinase-Glo TM) Inhibition; Luciferin 4-monooxygenase (Photuris pensylvanica), Q27757; Kinase-Glo luciferase, ATP luminescence, 8 min; Potency, µM (doses to about 38.3 µM), inactives show top-dose activity change, negative = inhibition, most hits filed as inhibitors; 200,000 compounds, 0.28% hits; also: % is scaled to controls: 0 for no effect and ±100 for the full control effect; nearly all actives have a fitted effect of over 60% in size
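Compounds were added to a substrate mix at pH 7.2 (50 mM imidazole, 10 uM ATP, within the enzyme's linear range), followed by Kinase-Glo detection reagent; luminescence was measured after 8 minutes at ambient temperature.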
FLuc counter: qHTS profiling assay for firefly luciferase inhibitor/activator using purifed enzyme and Km concentrations of substrates (counterscreen for miR-21 project) | purified FLuc, Km substrates, luminescence inhibition | 360,000 compounds, 6.9% hits | Potency, µM (doses to about 57.5 µM), for the others: top-dose activity change, negative = inhibition, most hits filed as inhibitors | Luciferin 4-monooxygenase (Photinus pyralis), P08659;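 also: plate controls were vehicle for no effect and reference inhibitor for full effect; nearly all actives have a fitted effect of over 55% in size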
Target sequence (P08659 whole entry, looked up): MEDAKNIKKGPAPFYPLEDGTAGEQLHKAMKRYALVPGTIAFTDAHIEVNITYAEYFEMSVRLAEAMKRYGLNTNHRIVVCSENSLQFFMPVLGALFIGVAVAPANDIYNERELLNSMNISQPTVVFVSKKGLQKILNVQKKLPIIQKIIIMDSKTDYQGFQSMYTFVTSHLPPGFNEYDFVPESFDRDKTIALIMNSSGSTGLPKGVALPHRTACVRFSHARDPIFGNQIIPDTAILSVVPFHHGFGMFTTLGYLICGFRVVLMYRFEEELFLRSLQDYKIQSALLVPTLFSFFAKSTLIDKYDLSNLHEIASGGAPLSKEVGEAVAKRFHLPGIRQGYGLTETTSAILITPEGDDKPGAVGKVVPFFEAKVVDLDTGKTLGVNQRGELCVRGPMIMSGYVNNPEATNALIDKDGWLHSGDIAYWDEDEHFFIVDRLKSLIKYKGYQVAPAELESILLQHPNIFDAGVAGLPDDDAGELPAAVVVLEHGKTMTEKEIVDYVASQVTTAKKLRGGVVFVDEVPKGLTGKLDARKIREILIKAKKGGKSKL
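Purified P. pyralis luciferase, 10 nM final, with Km-level 10 uM D-luciferin and 10 uM ATP in 50 mM Tris acetate pH 7.5, 10 mM Mg acetate, 0.01% Tween-20, 0.05% BSA; 6-point qHTS titration about 60 µM downward; luminescence read.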
NPC1 promoter act: qHTS Assay for NPC1 Promoter Activators; Huh7 NPC1 promoter luciferase reporter, 24 h; Potency, µM (top dose mostly 9.22 µM), without a hit: top-dose activation, actives largely listed as activators; 320,000 compounds, 2.4% hits; AID 485313, 2010; also: % of control where 0% means no effect; nearly all actives have a fitted effect of over 60% in size
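Luminescence from an NPC1 promoter-driven luciferase reporter in stably transfected Huh7 cells was measured after 24 h compound treatment at 37 °C, followed by 10 min ambient incubation with luciferase detection reagent.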
Starred values were filed as active, the others as inactive; [ ] = remark or other dose. Compounds with a hit are over-represented: about 7.4% of the library has one in this group of screens. Calls follow the shape of the dose curve; as a rule, active = well fitted curve in the direction sought with a large enough effect; inconclusive = small, poorly fitted or top-dose-only effect, or another doubt; inactive = no such curve, though single readings can be large; an effect the other way counts as inactive or inconclusive. Potency is read from the fitted curve at half-maximal effect.

For Cc1ccc(Cn2cccc(NC(=O)NC3CCCCC3)c2=O)cc1 the results were ELG1 genotoxic -4.7%, Rab9 promoter act -3.7%, SMN2 splice enh -50.1%, Luc counter 0.5%, FLuc counter 16.9µM* and NPC1 promoter act 0.5%.
O=C(CNC(=O)c1ccc2c(c1)OCCO2)N/N=C/c1ccc(Cl)cc1 was read as ELG1 genotoxic -0.8%, Rab9 promoter act -1.8%, SMN2 splice enh -0.9%, Luc counter -0.7%, FLuc counter inconclusive and NPC1 promoter act -1.5%.
`CC(/C=N/Nc1nnc(C)c(=O)[nH]1)=C\c1ccccc1` gave ELG1 genotoxic 15.2%, Rab9 promoter act inconclusive, SMN2 splice enh inconclusive, Luc counter -3.0%, FLuc counter 12µM* and NPC1 promoter act inconclusive.
COc1ccccc1C(=O)NCC(=O)NCC1(N2CCCCC2)CCCCC1 was read as ELG1 genotoxic -3.6%, Rab9 promoter act -8.3%, FLuc counter -1.5% and NPC1 promoter act -0.2%.
For O=C(O)c1cccc(NC(=S)N/N=C/c2ccccc2OCc2ccc(Br)cc2)c1 the results were ELG1 genotoxic 16.3%, Rab9 promoter act 18.1%, SMN2 splice enh inconclusive, Luc counter -3.3%, FLuc counter 23.9µM* and NPC1 promoter act 26.7%.
O=C1S/C(=C/c2ccc(N3CCOCC3)o2)C(=O)N1Cc1ccc(F)cc1 was read as ELG1 genotoxic 1.1%, Rab9 promoter act -4.0%, SMN2 splice enh -17.0%, Luc counter -6.1%, FLuc counter inconclusive and NPC1 promoter act -0.5%.
`C[n+]1cc[nH]c1SCC(=O)c1ccccc1` gave ELG1 genotoxic 18.4µM*, Rab9 promoter act inconclusive, SMN2 splice enh 20.8%, Luc counter -25.0%, FLuc counter 23.9µM* and NPC1 promoter act inconclusive.
Screening CC1CCc2nc(NC(=O)C3CCCO3)sc2C1 (stereo not drawn) returned ELG1 genotoxic 1.16µM*, Rab9 promoter act 0.501µM*, SMN2 splice enh 2µM*, Luc counter -1.9%, FLuc counter 2.13µM* and NPC1 promoter act 0.501µM*.
For Cc1ccccc1-c1nc2cc(NC(=O)COc3ccc(F)cc3)ccc2o1 the results were FLuc counter -0.7%.
For CC(C)c1ccc(/C=N/NC(=O)c2ccccc2Cl)cc1 the results were ELG1 genotoxic inconclusive, Rab9 promoter act 1.1%, Luc counter 0.5%, FLuc counter 23.9µM* and NPC1 promoter act -16.9%.
For COc1ccc(Cc2nc(-c3ccccn3)no2)cc1 the results were ELG1 genotoxic 18.3%, Rab9 promoter act inconclusive, SMN2 splice enh inconclusive, Luc counter -3.3%, FLuc counter inconclusive and NPC1 promoter act 3.55µM*.
`COc1cccc(NC(=O)CN(C)C(=O)CC2CCCCC2)c1` gave ELG1 genotoxic 3.6%, Rab9 promoter act -0.1%, FLuc counter 2.6% and NPC1 promoter act -4.0%.
For CCN(CC(=O)NCCN1CCOCC1)S(=O)(=O)c1ccc(F)cc1 the results were ELG1 genotoxic 0.3%, Rab9 promoter act 0.6%, FLuc counter 1.4% and NPC1 promoter act -0.4%.
Cc1cccc(N=C/C(C(=O)C(F)(F)F)=C(\O)c2ccco2)c1 was read as ELG1 genotoxic 1.4%, Rab9 promoter act 0.2%, SMN2 splice enh 6.1%, Luc counter -5.9%, FLuc counter 10.3% and NPC1 promoter act -3.9%.
`O=C(NCCC1CCCCN1S(=O)(=O)c1ccc(F)cc1)C(=O)Nc1ccccc1` (stereo not drawn) gave ELG1 genotoxic -3.2%, Rab9 promoter act 0.1%, FLuc counter 1.7% and NPC1 promoter act 1.1%.
For Cc1ccc(NC(=O)CCc2c(C)nc3cc(-c4ccccc4)nn3c2C)cc1F the results were SMN2 splice enh 19.1% and FLuc counter 10.7µM*.
Cc1ccc(N2CC(C(=O)NCc3n[nH]c(=O)c4ccccc34)CC2=O)cc1 (stereo not drawn) was read as ELG1 genotoxic -4.3%, Rab9 promoter act -1.8%, FLuc counter -4.6% and NPC1 promoter act 0.2%.
Screening Cn1cc2ccc(N)cc2n1 returned ELG1 genotoxic -1.5%, Rab9 promoter act -5.0%, Luc counter -2.4%, FLuc counter -15.8% and NPC1 promoter act 0.5%.
For CC(=O)N1CCN(C(=O)c2ccc3oc(CCCc4ccccc4)nc3c2)CC1 the results were ELG1 genotoxic -0.2%[9.26 µM], Rab9 promoter act 4.9%, FLuc counter 2.8% and NPC1 promoter act -5.2%.
For CC(C)(C)c1ccc(Oc2coc3cc(OCC(=O)O)ccc3c2=O)cc1 the results were ELG1 genotoxic 1.5%, Rab9 promoter act -11.5%, FLuc counter 2.13µM* and NPC1 promoter act 0.6%.
`O=C(c1ccc(-c2nc3ccccc3s2)o1)N1CCN(c2ccccc2O)CC1` gave ELG1 genotoxic -9.1%, Rab9 promoter act inconclusive, FLuc counter 16.9µM* and NPC1 promoter act inconclusive.
Screening CC(C)(C)c1ccc(OCCC(=O)Nc2cccc(S(=O)(=O)N3CCCCC3)c2)cc1 returned ELG1 genotoxic -0.3%, Rab9 promoter act -0.8%, SMN2 splice enh -74.3%, Luc counter -0.4%, FLuc counter -6.9% and NPC1 promoter act -5.0%.
Screening O=C(c1ccc(CS(=O)c2ccccc2Cl)o1)N1CCN(c2cccc(C(F)(F)F)c2)CC1 (stereo not drawn) returned FLuc counter 4.1%.
For CC(=O)Nc1nc2ccc(-c3nc4ccccc4o3)cc2s1 the results were ELG1 genotoxic inconclusive, Rab9 promoter act 4.47µM*, SMN2 splice enh 5.01µM*, Luc counter 2.4%, FLuc counter 3.38µM* and NPC1 promoter act 2.24µM*.
`COc1ccc(OCc2cc(C(=O)N3CCC(OC)CC3)no2)c2ccccc12` gave ELG1 genotoxic inconclusive, Rab9 promoter act 2.51µM*, FLuc counter 10.7µM* and NPC1 promoter act inconclusive.
Cc1ccc2oc(C(=O)NCCC3CCCCO3)c(C)c2c1 (stereo not drawn) was read as ELG1 genotoxic 3.66µM*, Rab9 promoter act 0.447µM*, FLuc counter 2.69µM* and NPC1 promoter act 0.562µM*.
c1csc(-c2nc(N3CCCCC3)no2)c1 was read as ELG1 genotoxic 14.6µM*, Rab9 promoter act 1.58µM*, FLuc counter 6.75µM* and NPC1 promoter act 2.24µM*.

Compound activity deposited in PubChem by National Center for Advancing Translational Sciences (NCATS).
